Compound activity: PubChem, several laboratories
This is a sample that favours compounds with a hit; in the whole collection about 1.7% have one here.
CHT block: inhibitors of human choline transporter CHT | CHT-expressing cells, membrane potential dye, choline response; active compounds read low | B-score at 10 µM | actives 0.86% (n = 310,000);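 active means B-score over 3 SD under the library average, and starting fluorescence ratio not unusually high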;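 further: choline stimulus applied at its EC90 after an EC20 pre-addition; B-score computed on integrated fluorescence ratio after choline addition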
Target sequence (Q9GZV3 whole entry, looked up): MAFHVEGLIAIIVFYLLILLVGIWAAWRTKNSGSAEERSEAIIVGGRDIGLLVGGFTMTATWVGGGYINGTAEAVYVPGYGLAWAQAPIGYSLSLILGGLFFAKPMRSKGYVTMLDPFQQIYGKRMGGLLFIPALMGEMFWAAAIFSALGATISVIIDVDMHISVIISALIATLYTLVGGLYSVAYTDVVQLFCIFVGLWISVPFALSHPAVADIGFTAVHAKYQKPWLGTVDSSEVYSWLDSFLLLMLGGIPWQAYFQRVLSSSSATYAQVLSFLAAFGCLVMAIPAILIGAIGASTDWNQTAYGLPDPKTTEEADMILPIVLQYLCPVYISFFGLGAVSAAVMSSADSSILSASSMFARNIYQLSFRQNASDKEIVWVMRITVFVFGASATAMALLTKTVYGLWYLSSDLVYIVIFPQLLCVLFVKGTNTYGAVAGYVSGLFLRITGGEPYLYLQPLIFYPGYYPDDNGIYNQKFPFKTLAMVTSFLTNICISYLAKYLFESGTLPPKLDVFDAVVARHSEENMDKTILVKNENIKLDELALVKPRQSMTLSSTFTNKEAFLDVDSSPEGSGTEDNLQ
CHT PAM: CHT positive allosteric modulators, primary screen, cell-based, membrane potential dye, choline EC20; High affinity choline transporter 1 (Homo sapiens), Q9GZV3; CHT-expressing cells; active compounds read high; LV-AA mutant CHT in HEK293 cells; B-score at 10 µM; actives 0.49% (n = 310,000);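 active means initial fluorescence not abnormally high and integrated response B-score, plate-corrected, over 3 SD above library mean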
MIN6 prolif: inducers of MIN6 beta-cell proliferation, primary screen, ATP luminescence, uHTS; MIN6 cells proliferation, ATPlite luminescence, 48 h; cells starved in 0.2% serum; 100% = growth in 10% serum; proliferation, % at 10 µM; actives 0.29% (n = 330,000); AID 2380, 2010;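 active means compounds whose signal lies at least 3.5 SD above the mean of all wells on their plate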;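 further: 0% = DMSO-treated cells in low-serum medium and 100% = 10% serum control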
H9c2 TAG inh: inhibitors of triacylglycerol accumulation, primary screen, cell-based, uHTS, fluorescence, H9c2; H9c2 cells, Nile Red lipid (TAG) fluorescence; cells loaded with 200 µM oleic acid; inhibition, % at 12.5 µM; actives 0.66% (n = 230,000); AID 651582, 2012;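 active means pattern-corrected inhibition of lipid staining of at least 50% with the nuclear-stain viability signal not falling by more than 50%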;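 further: 0% = DMSO wells and 100% = triacsin C control wells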
TAG conf: triacylglycerol accumulation inhibitors, retest, confirmation, cell-based, single concentration, Nile Red fluorescence, H9c2. actives 71% (n = 990). H9c2 lipid accumulation; cells loaded with 200 µM oleic acid. inhibition, % at 12.5 µM. shares compounds with H9c2 TAG inh. AID 651629, 2012;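 active means mean inhibition across replicates of 40% or more; inactive means mean inhibition below 40%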;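 further: plate controls were DMSO only wells for no effect and Triacsin C treated wells for full effect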
* = called active by the depositor; i = inactive; x = no result given.

SMILES | CHT block | CHT PAM | MIN6 prolif | H9c2 TAG inh | TAG conf
COc1ccc(N(C)S(=O)(=O)c2cccc(C(=O)NC3CCCCCC3)c2)cc1 | i | i | -3 | 14 | x
CCOc1ccc(NC(=O)CN(C)C(=O)c2cc(-c3ccc(OC)cc3)nc3ccccc23)cc1OCC | i | i | 0 | 53* | 63*
COc1ccc(C2NCCc3c2[nH]c2ccccc32)cc1CN1CCc2cc(OC)c(OC)cc2C1C (centres undefined) | x | x | x | 37 | x
COCCNC(=O)c1c(C)cc(C)cc1C | i | i | -2 | 2 | x
CC(C)(C)c1cc(NC(=O)C2(C)CCN2C(=O)C2(c3ccccc3)CCCC2)no1 (centres undefined) | x | x | x | 53* | 40
COc1ccccc1N1CN(S(=O)(=O)c2ccc(C)cc2)c2nc3ccccc3nc21 | x | x | -1 | -9 | x
c1ccc(Oc2nc(-c3ccccn3)nc3ccccc23)cc1 | i | i | -2 | 72* | 51*
C=CCc1cccc2cc(C(=O)Nc3ccc(F)cc3)c(=O)oc12 | i | i | 0 | x | x
COc1cc(C(=O)N2CCN(c3cc(Cl)ccc3Cl)CC2)cc(OC)c1OC | i | i | -5 | 54* | 65*
Cc1cccc(OCC(O)CN2CCNCC2)c1 (centres undefined) | i | i | -3 | x | x
COc1ccc(CN(C)C(=O)c2cccc(NS(=O)(=O)c3ccccc3)c2)cc1F | i | i | -1 | x | x
CCCn1nc(C(=O)N2CCN(c3ccccn3)CC2)c2ccccc2c1=O | x | x | -6 | -5 | x
Clc1ccc2c(c1)-c1nnc(Br)n1-c1ccccc1S2 | i | i | -2 | -3 | x
COc1ccc(S(=O)(=O)N(C)C[C@@H]2OCCCC[C@H](C)Oc3ccc(NC(=O)Nc4ccc(C(F)(F)F)cc4)cc3C(=O)N([C@H](C)CO)C[C@H]2C)cc1 | x | x | x | 59* | 44*
O=C(NCCCCCCCN1CCCCCCC1)C(C1CCCCC1)C1CCCCC1 | x | x | x | 70* | 51*
Cc1cc(=O)oc(C)c1C(=O)Nc1cccc(F)c1 | i | i | 0 | 51* | -6
COc1ccc(N2CCN(c3nc(Cl)nc(N4CCOCC4)n3)CC2)cc1 | i | i | -3 | 2 | x
O=C(c1ccoc1)N1CCN(c2cc(-c3ccccc3)nc3cc(-c4ccc(Br)cc4)nn23)CC1 | x | x | x | 75* | 65*
COc1cc(OC)c2c(-c3ccccc3)cc(=O)oc2c1C(CCN1CCCC(C)C1)c1ccc2c(c1)OCO2 (centres undefined) | i | i | -9 | 69* | 51*
Clc1ccc(C2Nc3cccc4cccc(c34)N2)c(Cl)c1 | x | x | x | 34 | x
CC(C)(C)NCCC(O)c1cc(C(F)(F)F)nc2c(C(F)(F)F)cccc12 (centres undefined) | x | x | x | 65* | 63*
CCCc1nc2nc(C)c(NS(=O)(=O)c3ccc(C4CCCCC4)cc3)c(=O)n2[nH]1 | i | i | 0 | x | x
Cc1occc1C(=O)NNC1=CC(=O)CC(C)(C)C1 | i | i | 0 | x | x
COc1ccc(NC2=NCC(Cc3ccc(Br)cc3)S2)cc1 (centres undefined) | i | i | -5 | -34 | x
COc1cc2c3nc4n(c(=O)c3n(CC(=O)NCC3CCCO3)c2cc1OC)CCS4 (centres undefined) | i | i | 0 | x | x
O=C(Cn1ncc(Cl)c(Cl)c1=O)c1ccc2c(c1)OCCO2 | x | x | -6 | 4 | x
C=CCc1c(C)nc(-c2ccccc2)nc1N/N=C/c1ccncc1 | i | i | -5 | 65* | 28
COc1cc(S(=O)(=O)NCC(c2ccco2)N2CCCCC2)ccc1NC(C)=O (centres undefined) | x | x | 1 | 7 | x
COc1ccc(-c2nc(NC(=O)C3CCN(c4nc5ccccc5o4)CC3)sc2C)cc1 | i | i | -5 | 66* | 58*
COc1ccccc1C(CCN(Cc1cccs1)C(C)=O)c1ccco1 (centres undefined) | i | i | -3 | -9 | x
